HP1b chromo inh = HTS for Inhibitors of HP1-beta Chromodomain Interactions with Methylated Histone Tails; AID 540317, 2011; Chromobox protein homolog 1 (Homo sapiens), P83916; AlphaScreen HP1-beta / biotin-H3K9me3 peptide binding; Potency, µM (titrated, usually from 114 µM), for inactives: at the highest dose activity change, negative = inhibition, actives largely listed as inhibitors; 0.56% of 390,000 active; further: nearly all actives have a fitted effect of over 70% in size
Target sequence (P83916 whole entry, looked up): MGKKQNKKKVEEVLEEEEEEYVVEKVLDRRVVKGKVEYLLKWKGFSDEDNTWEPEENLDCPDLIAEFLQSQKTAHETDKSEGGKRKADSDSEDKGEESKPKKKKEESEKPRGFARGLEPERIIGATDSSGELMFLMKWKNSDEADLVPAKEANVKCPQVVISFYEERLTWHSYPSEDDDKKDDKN
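AlphaScreen: HP1-beta (50 nM) preformed 30 min with biotin-H3(1-18)K9me3 peptide (50 nM) in PBS pH 7.4, 0.01% Tween-20. Compound added for 30 min at RT, then streptavidin donor/nickel chelate acceptor beads (10 ug/mL) for 30 min.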
BAZ2B block = qHTS Assay for Inhibitors of BAZ2B | Bromodomain adjacent to zinc finger domain protein 2B (Homo sapiens), Q9UIF8 | AlphaScreen BAZ2B-H3K14Ac peptide displacement | Potency, µM (doses to about 114 µM), for the others: top-dose activity change, negative = inhibition, most hits filed as inhibitors | 4.4% of 360,000 active | AID 504333, 2011; further: on the % scale 0 is the no-effect control and ±100 the full control effect; nearly all actives have a fitted effect of over 60% in size
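Compounds, titrated to a top concentration of 110 uM, were incubated 30 min at room temperature with preformed BAZ2B/acetyl-K14 H3 peptide complex (50 nM each). Proximity signal was measured by AlphaScreen after 20 min with beads.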
G9a block = qHTS Assay for Inhibitors of Histone Lysine Methyltransferase G9a | 8.8% of 350,000 active | G9a H3K9 monomethylation, AlphaScreen, 2 h | Potency, µM (top dose mostly 102 µM), for the others: top-dose activity, negative = inhibition, hits mostly inhibitors; further: on the % scale 0 is the no-effect control and ±100 the full control effect; nearly all actives have a fitted effect of over 75% in size
Target sequence (Q96KQ7 913-1193 limits assumed): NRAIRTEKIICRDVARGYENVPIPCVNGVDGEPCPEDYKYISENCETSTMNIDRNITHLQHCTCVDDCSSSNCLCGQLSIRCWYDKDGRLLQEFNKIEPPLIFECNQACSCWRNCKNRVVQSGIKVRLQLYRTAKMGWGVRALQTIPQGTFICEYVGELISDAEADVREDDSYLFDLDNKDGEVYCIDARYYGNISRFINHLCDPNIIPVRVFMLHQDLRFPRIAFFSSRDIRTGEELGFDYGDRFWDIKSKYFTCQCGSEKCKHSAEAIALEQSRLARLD
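AlphaScreen read-out: biotin-H3K9 peptide (500 nM) methylation by 20 nM enzyme with 20 uM SAM, 2 h at room temperature after 15 min compound preincubation; anti-monomethyl H3K9 antibody plus donor/acceptor beads, 10 min dark.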
ALOX12 inh = Primary qHTS assay for inhibitors of human arachidonate 12S-lipoxygenase (ALOX12): Round 2 | purified 12hLO, xylenol orange hydroperoxide absorbance | Potency, µM (doses to about 108 µM), without a hit: at the top dose activity change, negative = inhibition, usual class: inhibitors | 1.1% of 580,000 active; further: on the % scale 0 is the no-effect control and ±100 the full control effect
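Purified human 12hLO at 150 nM in 25 mM Hepes, 0.01% Triton X-100, pH 7.0, preincubated 15 min at room temperature with compound. Reaction started with 40 uM arachidonic acid, 30 min at room temperature. Hydroperoxide measured by Fe-xylenol orange, 573/405 nm absorbance ratio.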
Sfp PPTase inh = qHTS Assay for Inhibitors of Bacillus subtilis Sfp phosphopantetheinyl transferase (PPTase). Biochemical Sfp PPTase activity, qHTS. Potency, µM, without a hit: largest response in the series, negative = inhibition, actives largely listed as inhibitors. 3.5% of 310,000 active;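 further: the enzyme is Sfp with the accession as filed and its product quenches rhodamine fluorescence; 0% = enzyme reaction without inhibitor and -100% = no enzyme wells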
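Buffer: 50 mM Hepes-Na pH 7.6, 10 mM MgCl2, 0.01% Nonidet P-40, 0.01% BSA. Enzyme 15 nM, pre-exposed to compound 15 min; substrates then added and fluorescence change tracked over 30 min.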
JMJD2A Tudor inh = qHTS Assay for Inhibitors of JMJD2A-Tudor Domain; Lysine-specific demethylase 4A (Homo sapiens), O75164; AlphaScreen JMJD2A-Tudor / H3K4me3 peptide binding; Potency, µM (series often up to 114 µM), for the others: at the highest dose activity change, negative = inhibition, most hits filed as inhibitors; 4.4% of 390,000 active; further: on the % scale 0 is the no-effect control and ±100 the full control effect; nearly all actives have a fitted effect of over 50% in size
* hit, by the source's call; u = inconclusive; x = no result given; [ ] = remark or other dose. Rows were chosen to be rich in hits. Some 8.7% of all compounds tested hit in one or more screens of this group. The call rests on the fitted dose curve; in most records, active means well fitted curve in the direction sought with a large enough effect; inconclusive means small, poorly fitted or top-dose-only effect, or another doubt; inactive means no such curve, though single readings can be large; an effect the other way counts as inactive or inconclusive. Potency means the concentration at half of the fitted maximal effect.

SMILES	HP1b chromo inh	BAZ2B block	G9a block	ALOX12 inh	Sfp PPTase inh	JMJD2A Tudor inh
O=C(NC(=S)Nc1ccc2c(c1)OCCO2)c1ccco1	-16%	u	71µM*	-19%	2%	u
CN1C(=O)CS(=O)(=O)C12CCNCC2	x	x	x	9%	x	x
Cn1c(Cc2ccccc2)nnc1SCC(=O)c1ccc(Br)s1	3%	-8%	u	-4%	20µM*	-20%
CCC1(c2ccccc2)NC(=S)N(c2ccc(C)c(C)c2)N1 (stereo not drawn)	17%	u	7.9µM*	u	8.9µM*	u
COc1cccc([S+](=O)([O-])N2CCC3(CC2)C(=O)Nc2ccccc23)c1	x	x	x	20%[176 µM]	x	x
CN1CC=C2C(C#N)=C(N)C(C#N)(C#N)[C@H](c3ccoc3)[C@H]2C1	33%	-11%	40µM*	x	0%	-5%[57.1 µM]
CCOC(=O)c1nc(N/N=C/c2ccccc2)sc1Br	9%	-30%	45µM*	10%	-9%	-19%
Cc1ccc(NC(=O)c2cccnc2)cc1C	23%	4%	-10%[0.501 µM]	7%	13%	-11%
Cn1ccc(NS(=O)(=O)c2cc(Br)ccc2Br)n1	31%	4%	0%[12.7 µM]	195%	x	0%
Nc1nccnc1C(=O)OCC(=O)c1ccc[nH]1	6%	-1%	50µM*	-13%	x	-16%
O=[N+]([O-])c1ccc(Cl)c2cccnc12	14%	-3%	11%	-25%	-4%	-16%
CCN1CCN(C(=S)Nc2cccc([N+](=O)[O-])c2)CC1	5%	-7%	71µM*	1%	-22%	-16%
COc1cccc(C2CC(=O)Nc3c2c(=O)[nH]c2ncnn32)c1 (stereo not drawn)	25%	-4%	1%	u	2%	35µM*
CCCCCCSc1nnc(-c2cnn(-c3ccccc3)c2-n2cccc2)n1C	9%	-29%	40µM*	u	-13%	-17%
O=C(NC(=S)Nc1ccc(F)c(Cl)c1)C1CC1	43%	-14%	56µM*	u	4%	-4%
CCOC(=O)C1=C(C)N(c2ccccc2)C(=O)/C1=C\c1cccs1	28µM*	10µM*	u	-23%	15%	u
CCC(c1cccs1)N1C(=O)[C@H]2CN(S(=O)(=O)c3ccc(C)c(C)c3)C[C@H]2C1=O (stereo partly drawn)	x	x	x	-11%	x	x
O=C(NC1C[C@H]2CC[C@@H](C1)N2C(=O)Cc1ccc(F)cc1)c1ccncc1 (stereo partly drawn)	x	x	x	35%	x	x
Cc1cccc(-c2nc3cnccn3c2NCCC(=O)NCc2ccc(F)c(Cl)c2)c1	x	x	x	4%	x	x
CCc1cccc(CC)c1NC(=O)C1CC(=O)N(c2ccc3c(c2)OCCO3)C1 (stereo not drawn)	7%	-31%	0%[59 µM]	u	16%	-33%
COc1cc(CC(=O)OCC(=O)Nc2ccc(N3CCOCC3)cc2)cc(OC)c1OC	34%	-5%	u	-1%	5%	-6%
CCN1C(=O)/C(=C\c2cn(-c3ccccc3)nc2-c2cccnc2)SC1=S	18%	-11%	1%	-5%	3%	-17%
Cc1ccc(Cn2c(-c3ccccc3)nc3ccccc32)cc1	69%	28%	5%[59 µM]	-5%	x	17%
COc1ccc(NC(=O)C2C3C=CC4(O3)C2C(=O)N(CCCN2CCCCC2)C4C(=O)NC2CCCC(C)C2C)cc1 (stereo not drawn)	3%	-1%	45µM*	-34%	1%	-18%
COc1ccc2c(ccn2CCC(=O)Nc2ccc3c(c2)C(=O)N2CCC[C@H]2C(=O)N3)c1	x	x	x	-6%	x	x
SMILES	HP1b chromo inh	BAZ2B block	G9a block	ALOX12 inh	Sfp PPTase inh	JMJD2A Tudor inh
Cc1ccc(Nc2c(-c3ccsc3)nc3cccc(C)n23)cc1	u	u	u	3%	x	50µM*
O=C(NC(=S)N1CCCC1)c1ccc(Cl)cc1Cl	22%	-20%	11%	0%	15%	-3%
Cc1nnc2n1CCC(NC(=O)NCc1ccco1)CC2 (stereo not drawn)	x	x	x	31%	x	x
CCOc1cc(/C=N/O)cc(Cl)c1OCC(=O)NN	x	x	x	51%	x	x
CC(=O)NS(=O)(=O)c1ccc(NC(=O)CSc2ccc(C)cc2)cc1	46%	-18%	u	u	79µM*	-9%
COc1ccc(N2CCN(c3ccc(NC(=O)/C=C\C(=O)O)cc3)CC2)cc1	9%	u	45µM*	3%	4%	-27%
Cn1nc(-c2ccccc2)cc1NC(=O)c1ccc(Cl)cc1	45%	32%	30%[12.7 µM]	-15%	x	-11%
CC1CC(C)CN(CC(=O)Nc2ccc3c(c2)OCCO3)C1 (stereo not drawn)	u	79µM*	-43%[12.7 µM]	u	-21%	0.89µM*
O=C(O)CSc1nnc(CNc2cccc(C(F)(F)F)c2)n1Cc1ccco1	45%	u	19%[59 µM]	0%	40µM*	-16%
N#C/C(=N\Nc1cccc2ccccc12)c1nnc2n1CCCCC2	21%	u	1.8µM*	u	u	-35%
O=C(CC1CCCCN(Cc2ccccc2)C1=O)NC1CC1 (stereo not drawn)	x	x	x	40%	x	x
CCN1C(=O)CCN(S(C)(=O)=O)CC12CCOCC2	x	x	x	4%	x	x
COc1cc(/C=C2/C(=O)N(c3ccc(Br)cc3)N=C2C)cc(OC)c1OC	-35%	40µM*	50µM*	x	u	35µM*
O=c1oc2c3c4c(cc2s1)CCCN4CCC3	u	56µM*	7.9µM*	18µM*	18µM*	18µM*
S=C(c1ccc(-c2ccc(Cl)cc2Cl)o1)N1CCCCC1	-42%	22µM*	u	u	56µM*	u
Clc1ccc(CSc2nccn2Cc2ccccc2)cc1	-4%	u	-11%[0.501 µM]	u	9%	3.2µM*
O=C(COc1ccc(Br)cc1)NNC(=S)NCc1ccccc1	9%	-6%	u	u	23%	-33%

Bioassay records from PubChem BioAssay.
